Experimental findings from PubChem BioAssay AID1851 (National Center for Advancing Translational Sciences (NCATS), 2009) are described below.

For orientation: AC50 means the concentration giving half of the maximal activity seen.

The campaign covered roughly 16,000 compounds. About 5,700 (36%) were called active. Another 24% or so got no clear call; they are omitted. The list shows a part of the results. A number with no mark means an inactive call. Calls come from the whole dose curve; as a rule, active = well fitted curve in the direction sought with a large enough effect; inconclusive = small, poorly fitted or top-dose-only effect, or effect the other way; inactive = no such curve, though single readings can be large or run the other way.
% is set by controls: 0 for no effect and ±100 for the full control effect.

Cytochrome P450 1A2 (Homo sapiens), sequence (P05177 whole entry, looked up): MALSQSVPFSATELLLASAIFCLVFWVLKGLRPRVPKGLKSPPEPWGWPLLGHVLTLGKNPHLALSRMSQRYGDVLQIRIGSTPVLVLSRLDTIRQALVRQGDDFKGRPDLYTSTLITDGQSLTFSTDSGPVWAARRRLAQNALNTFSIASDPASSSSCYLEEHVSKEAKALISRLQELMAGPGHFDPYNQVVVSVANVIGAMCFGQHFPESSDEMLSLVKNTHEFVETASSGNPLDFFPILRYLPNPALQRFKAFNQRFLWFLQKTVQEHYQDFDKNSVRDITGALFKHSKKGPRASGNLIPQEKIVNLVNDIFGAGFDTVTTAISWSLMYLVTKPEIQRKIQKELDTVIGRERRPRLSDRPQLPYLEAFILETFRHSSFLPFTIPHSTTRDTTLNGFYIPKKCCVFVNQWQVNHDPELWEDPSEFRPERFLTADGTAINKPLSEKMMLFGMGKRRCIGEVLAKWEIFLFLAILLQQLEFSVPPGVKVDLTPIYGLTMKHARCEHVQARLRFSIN

The assay addresses Cytochrome P450 1A2 (Homo sapiens) (UniProt P05177). The experiment in a line: Cytochrome panel assay with activity outcomes. To be noted: recombinant CYP, pro-luciferin dealkylation, luminescence, p450-cyp1a2; series mostly up to 57.1 µM; activity, negative = inhibition: at the top concentration. How it is done: The P450 gene superfamily is involved in the metabolism and clearance of xenobiotics. This assay used various human CYP P450 isozymes to measure the dealkylation of various pro-luciferin substrates to luciferin. The luciferin is then measured by luminescence after the addition of a luciferase detection reagent. Pro-luciferin substrate concentration in the assay was equal to its KM for its CYP P450 isozyme. Inhibitors and some substrates limit the production of luciferin, and decrease measured luminescence.
NCGC Assay Protocol Summary:
1, Reagent, 2 uL, Isozyme and Pro-Luciferin
2, Library compounds, 23 nl, 40 uM to 0.24 nM dilution series
3, Controls, 23 nl, Isozyme specific inhibitor
4, Reagent, 2 uL, NADPH regeneration solution
5, Incubation time, 60 min, Isozyme specific temperature
6, Reagent, 4ul, Detection reagent
7, Incubation time, 20 min, Isozyme specific temperature
8, Detection, 1 sec, ViewLux luminescent read
The luciferase-based P450-GloTM Screening Systems were obtained from Promega (Madison, WI) for CYP 1A2 (V9770), CYP 2C9 (V9790), CYP2 C19 (V9880), CYP 2D6 (V9890), and CYP 3A4 Luciferin-PPXE (V9910) and were adapted for 1,536-well microplates and an automated protocol. The control compounds furafylline for 1A2 (F124), sulfaphenazole for CYP 2C9 (S0758), ketoconazole for CYP 2C19 (K1003), quinidine for 2D6 (Q3625), and ketoconazole for 3A4 (K1003) were purchased from Sigma Aldrich (St. Louis, MO). Recombinant P450 enzymes were obtained from baculovirus constructs expressed in insect cells (BD/Gentest).
Medium-binding white solid Kalypsys plates used. Mixtures kept on ice. 1A2: 10 nM 1A2, 100 uM Luc-ME, 100 mM KPO4; 2C9: 10 nM 2C9, 100 uM Luc-H, 25 mM KPO4; 2C19: 5 nM 2C19, 10 uM Luc-H EGE, 50 mM KPO4; 2D6: 5 nM 2D6, 30 uM Luc-ME EGE, 100 mM KPO4; 3A4: 10 nM, 25 uM Luc-PPXE. All amounts are reflected in their final concentration, working concentration is 2x.
NADPH regeneration solution: 1.3 mM NADP+, 3.3 mM glucose-6-phosphate, 3.3 mM MgCl2, 0.4 U/mL glucose-6-phosphate dehydrogenase for all isozymes, 200 mM KPO4 for 3A4. Mixture prepared at RT but kept on ice during automated run.
RT incubation in auxilliary plate hotel for 1A2, 2D6, and 3A4; 37C for 2C9 and 2C19.
Keywords: P450, CYP1A2, CYP2C19, CYP2C9, CYP2D6, CYP3A4, Luciferase, MLSMR, MLSCN, NIH Roadmap, qHTS, NCGC
For the compound `Cc1cc(N2CCN(C)CC2)n2nc(-c3ccc(Cl)cc3)nc2n1`, the activity, negative = inhibition was -14.3% [at 11.4 µM]. For `Cc1cccc(CNc2cc(-c3ccc(C(=O)N(C)C)cc3)ncn2)c1`, the AC50 was 15.8 µM (active).

As for `CCc1n[nH]c(=S)n1/N=C/c1ccc2c(c1)OCO2`, the AC50 was 2.24 µM (active).

As for `CN1CCN(C2CC(=O)N(Cc3ccc(N4CCCC4=O)cc3)C2=O)CC1` (stereo unspecified), the AC50 entry is “inactive”.

Turning to `O=C(OCn1ncc(Cl)c(Cl)c1=O)c1cccc(C(F)(F)F)c1`, the AC50 is 2 µM (active). Turning to `CC(C)CN1CCCC2(CCN(S(=O)(=O)c3ccccc3)CC2)C1`, the “activity, negative = inhibition” value is 3.46%. As to `CC(C)C(NC(=O)OCc1ccccc1)C(=O)O` (stereo unspecified), the “activity, negative = inhibition” value is -3.1%. Consider `Cc1nc2sc(C#N)c(N)c2c2c1CCCC2`, for which the half-maximal activity concentration (AC50) was 2 µM (active). Consider `Cc1ccc(OC(=O)c2cccc(C(=O)Oc3ccc(C)cn3)n2)nc1`, for which the “activity, negative = inhibition” value was -13.6%.

Take `Nc1cc(S(=O)(=O)O)cc2ccc(S(=O)(=O)O)cc12`: the activity, negative = inhibition is -18.1% [at 2.29 µM]. As to `Cc1[nH]nc(-c2ccc(OCc3cnn(-c4ccccc4)c3)cc2O)c1Oc1ccccc1F`, the AC50 is 22.4 µM (active).

For the compound `COC(=O)[C@@]1(Cc2ccc(F)cc2)[C@H]2c3cc(C(=O)N4CCCC4)n(Cc4ccc(Cl)c(C(F)(F)F)c4)c3C[C@H]2CN1C(=O)c1ccccc1`, the “activity, negative = inhibition” value was -8.64%. For `COc1cc(NC(=O)c2ccc(COCC(F)(F)F)cc2)cc(OC)c1OC`, the “activity, negative = inhibition” value is -21.6%. Consider `CC(C)NC(=O)N1CC[C@@]2(CCCN(C(=O)c3csnn3)C2)C1`, for which the “activity, negative = inhibition” value is -3.33%. As for `CN(CCCNC(=O)c1ccc(/C=N/O)nc1)CCCN(C)Cc1ccccc1`, the “activity, negative = inhibition” value is 2.39%. For the compound `CC(C)NC(=O)N1CC2(CCN(C(=O)c3ccncc3)CC2)C1`, the “activity, negative = inhibition” value was -3.34%.

With `COCC(=O)N1CCC2(CCCN(Cc3ccccc3)C2)CC1`, the “activity, negative = inhibition” value was -11.7%. Same read-out and setting: the result for `C[n+]1cccc(CNC(=O)/C=N/O)c1` reads 1.69%. Consider `Clc1ccc(C(c2nnnn2C2CCCC2)N2CCN(Cc3ccncc3)CC2)cc1` (stereo unspecified), for which the half-maximal activity concentration (AC50) was 10 µM (active).

Take `CN(C)Cc1ccccc1-c1cc(-n2ccnc2)ncn1`: the AC50 was 5.01 µM (active).

With `C/C(=N\NC(=O)c1ccc(Cl)cc1)c1ccc(Br)s1`, the AC50 was 1.26 µM (active).

Regarding `O=C(O)/C=C\[C@H](O)c1ccc(Cl)cc1`, the “activity, negative = inhibition” value was -18%. Take `O=C(c1cc(C(F)(F)F)cc(C(F)(F)F)c1)N1CCC[C@@]2(CCN(Cc3ccncc3)C2)C1`: the AC50 was 12.6 µM (active). In the case of `N=C1/C(=C/c2cccs2)C(=O)N=C2SN=C(SCc3ccccc3)N12`, the AC50 is 15.8 µM (active). For the compound `COc1ccccc1NC(=O)CC1COc2ccccc2O1` (stereo unspecified), the concentration at half-maximal activity (AC50) was 7.08 µM (active).

On to `O=C(O)c1cc(C(=O)C(=O)c2cc(C(=O)O)c(O)c3ccccc23)c2ccccc2c1O`, for which the activity, negative = inhibition is -6.52% [at 11.4 µM].

Consider `N=C(N)SCc1cccc(-c2nc3ccccc3c(=O)o2)c1`, for which the activity, negative = inhibition is -10.3% [at 2.29 µM]. Turning to `COc1cccc(C2C3(C#N)C(N)=NC(OC)(OC)C23C#N)c1` (stereo unspecified), the “activity, negative = inhibition” value was -22.7%.

In the case of `CS(=O)(=O)Nc1c(O)ccc2c1CCC[C@H]2C1=NCCN1`, the “activity, negative = inhibition” value is -8.28%. As for `O=C(c1cc(O)c(O)c([N+](=O)[O-])c1)c1ccccc1F`, the “activity, negative = inhibition” value is -20.4%. Still for that read-out and setting: to `CO[C@H]1COC(=O)C/C=C\[C@@H](C)COC(=O)[C@H]2CCCN2C(=O)C/C=C\[C@H]1C` belongs 4.01% [at 11.4 µM]. With `O=C(O)C[C@H](S)C(=O)O`, the activity, negative = inhibition is -2.96% [at 11.4 µM]. Turning to `Clc1ccc(Sc2ccc(/C=N/n3cnnc3)o2)cc1`, the half-maximal activity concentration (AC50) was 14.1 µM (active). In the case of `C[C@H]1CN(CCO)CCN1c1ccccc1`, the activity, negative = inhibition was -18.4% [at 11.4 µM]. Take `Cn1c(=O)cnc2cnc(Oc3ccccc3)nc21`: the AC50 is 10 µM (active). `Cc1ccccc1C(=O)c1c[nH]c(C(=O)NCC2CCCO2)c1` (stereo unspecified): the concentration at half-maximal activity (AC50) was 25.1 µM (active). For the compound `O=C(c1cc(-c2cccs2)on1)N1CCN(c2ccc(F)cc2)CC1`, the AC50 was 2.82 µM (active).

As to `O=C(COc1ccc(Br)cc1)Nc1ccc([N+](=O)[O-])cn1`, the AC50 is 2 µM (active). Still for that read-out and setting: to `COc1ccc(C(=O)Nc2cccc(OC(=O)c3ccc(C)c(C)c3)c2)cc1` belongs 14.1 µM (active).

With `Cc1ccc(S(=O)(=O)NC(=O)c2cccn2C)cc1`, the “activity, negative = inhibition” value was -17.6%. Take `COc1ccccc1CNc1cc(-c2cccc(NS(C)(=O)=O)c2)ncn1`: the AC50 was 15.8 µM (active). Consider `Cn1c(CCNC(=O)c2ccccc2Cl)n[nH]c1=S`, for which the “activity, negative = inhibition” value is -6.55%. Still for that read-out and setting: to `Cc1cnc(C(=O)OCC(=O)NC(C)C)cn1` belongs -22.1%. Take `COc1ccc2oc(-c3ccc(C)c(NC(=O)CSc4ccc(Cl)cc4)c3)nc2c1`: the AC50 is 3.16 µM (active). As to `COc1cccc(-c2cc(C(=O)N/N=C/c3ccc(OC)c(COC(C)=O)c3)c3ccccc3n2)c1`, the “activity, negative = inhibition” value is -28.3%.

On to `O=C(NNS(=O)(=O)c1ccccc1)c1cccnc1`, for which the “activity, negative = inhibition” value is 2.15% [at 2.29 µM].
